This note sets out measurements from the antibiotic and cytotoxicity screens of Wong et al. (2023).

Molecules are shown by their SMILES. Out of some 39,000 compounds screened, about 3,300 (8.5%) were called active. Many of the other results were omitted from the sample, so actives are more common in it than they were.

This assay has as its system HepG2. Nature of the assay: cytotoxicity call (relative viability < 0.9). Particulars: 10 µM.
As for `COc1ccc(CN(C)C[C@@H]2Oc3ccc(NC(=O)Nc4cccc5ccccc45)cc3C(=O)N([C@@H](C)CO)C[C@@H]2C)cc1`, the cytotoxicity call was “inactive”.
As to `C[C@H](CO)N1C[C@H](C)[C@@H](CN(C)Cc2ccccc2)Oc2ccc(NC(=O)CCCN(C)C)cc2C1=O`, the cytotoxicity call is “inactive”.
Under `C[C@H](CO)N1C[C@H](C)[C@H](CN(C)Cc2ccc(C(F)(F)F)cc2)Oc2ccc(NC(=O)Cc3ccccc3)cc2CC1=O` stands “active”; under `COc1ccc(CN(C)C[C@H]2OCCCC[C@@H](C)Oc3ccc(NS(=O)(=O)c4ccc(F)cc4)cc3C(=O)N([C@H](C)CO)C[C@@H]2C)cc1`, “inactive”; under `CC(=O)n1cc([C@@H]2C=C(C(=O)NCc3ccccc3)O[C@H](OCc3ccc(CO)cc3)C2)c2ccccc21`, “inactive”.
Take `COc1ccc(S(=O)(=O)N(C)C[C@H]2OCCCC[C@H](C)Oc3ccc(NC(=O)NC4CCCCC4)cc3C(=O)N([C@H](C)CO)C[C@H]2C)cc1`: the cytotoxicity call was “inactive”.
Next, `C[C@@H]1CN([C@H](C)CO)C(=O)c2cccc(NS(C)(=O)=O)c2O[C@H]1CN(C)Cc1ccc(C(=O)Nc2ccccc2N)cc1`: “inactive”.
Under `CC(C)NC(=O)N(C)C[C@H]1Oc2c(NC(=O)Nc3ccc4c(c3)OCO4)cccc2C(=O)N([C@@H](C)CO)C[C@H]1C` stands “inactive”; under `CO[C@@H]1[C@H](O[P@@](=O)(S)OC[C@H]2O[C@@H](n3cnc4c(N)ncnc43)C[C@@H]2O)[C@@H](CO)O[C@H]1n1ccc(=O)[nH]c1=O`, “active”; under `O=C(C[C@@H]1C=C[C@@H](NC(=O)c2cccnc2)[C@@H](CO)O1)NCc1ccncn1`, “inactive”.
Next, `C[C@@H]1CCCCO[C@@H](CN(C)S(=O)(=O)c2cccs2)[C@H](C)CN([C@@H](C)CO)C(=O)c2cc(NC(=O)Cc3ccccc3)ccc2O1`: “inactive”; `C[C@@H]1CCCCO[C@@H](CN(C)C(=O)NC2CCCCC2)[C@H](C)CN([C@H](C)CO)C(=O)c2cc(NC(=O)CCC(F)(F)F)ccc2O1`: “inactive”; `O=C(C[C@H]1CC[C@@H]2[C@H](COC[C@@H](O)CN2Cc2cccc(C(F)(F)F)c2)O1)NCCc1ccncc1`: “active”.
With `O=C(C[C@@H]1CC[C@@H]2[C@H](COC[C@H](O)CN2Cc2ccccc2F)O1)N[C@H]1CCN(Cc2ccccc2)C1`, the cytotoxicity call was “inactive”.
With `C[C@H]1CCCCO[C@@H](CN(C)C(=O)c2ccccc2)[C@@H](C)CN([C@@H](C)CO)C(=O)c2cc(NC(=O)Nc3ccc(C(F)(F)F)cc3)ccc2O1`, the cytotoxicity call is “inactive”.
Under `O=Cc1ccc[nH]1` stands “inactive”; under `COc1ccc(S(=O)(=O)Nc2ccc3c(c2)C(=O)N([C@H](C)CO)C[C@H](C)[C@@H](CN(C)Cc2ccc(Cl)c(Cl)c2)OCCCC[C@@H](C)O3)cc1`, “active”; under `Cc1noc(C)c1S(=O)(=O)Nc1ccc2c(c1)CC(=O)N([C@H](C)CO)C[C@H](C)[C@H](CN(C)S(=O)(=O)c1ccccc1)O2`, “inactive”.
Next, `C[C@@H]1CCCCO[C@@H](CN(C)C(=O)Nc2ccc(C(F)(F)F)cc2)[C@@H](C)CN([C@H](C)CO)C(=O)c2cc(NC(=O)CCC(F)(F)F)ccc2O1`: “inactive”; `COc1ccc(NC(=O)N(C)C[C@H]2Oc3ccc(NC(=O)Nc4ccc(C(F)(F)F)cc4)cc3CC(=O)N([C@@H](C)CO)C[C@H]2C)cc1`: “active”; `COc1cc2c(cc1OC)CN(C[C@H]1C[C@H](c3ccccc3)O[C@H](c3ccc(NC(=O)CCCCCCC(=O)NO)cc3)O1)CC2`: “active”.
For the compound `Cc1ccc(S(=O)(=O)Nc2ccc3c(c2)C(=O)N([C@H](C)CO)C[C@H](C)[C@H](CN(C)C(=O)c2ccccc2)OCCCC[C@@H](C)O3)cc1`, the cytotoxicity call is “inactive”.
For the compound `C[C@@H]1CCCCO[C@@H](CN(C)Cc2ccc3c(c2)OCO3)[C@@H](C)CN([C@H](C)CO)C(=O)c2cc(NC(=O)NC3CCCCC3)ccc2O1`, the cytotoxicity call was “inactive”.
Next, `C[C@H](CO)N1C[C@H](C)[C@@H](CN(C)C(=O)Cc2cccnc2)Oc2ncc(C#Cc3ccccc3F)cc2C1=O`: “inactive”; `COc1ccc(S(=O)(=O)Nc2cccc3c2O[C@@H](CN(C)Cc2ccc(-c4ccccc4)cc2)[C@@H](C)CN([C@@H](C)CO)C3=O)cc1`: “inactive”; `C[C@@H]1CN([C@H](C)CO)S(=O)(=O)c2ccc(C#Cc3ccccc3)cc2O[C@@H]1CN(C)S(=O)(=O)c1cn(C)cn1`: “inactive”.
Next, `CN1C(=O)c2cc(NS(C)(=O)=O)ccc2OC[C@@H]2O[C@H](CC(=O)N3CCOCC3)CC[C@@H]21`: “inactive”; `C[C@H]1CN([C@@H](C)CO)C(=O)c2cc(NC(=O)Nc3ccccc3)ccc2O[C@H]1CN(C)C(=O)Nc1cccc2ccccc12`: “inactive”; `C[C@@H]1CN([C@H](C)CO)C(=O)c2cc(NS(=O)(=O)c3cccs3)ccc2O[C@@H](C)CCCCO[C@@H]1CN(C)C(=O)CCC(F)(F)F`: “inactive”.
Under `COc1ccc(NC(=O)Nc2ccc3c(c2)CC(=O)N([C@H](C)CO)C[C@H](C)[C@@H](CN(C)CC2CCCCC2)O3)cc1` stands “inactive”; under `C[C@@H]1CCCCO[C@@H](CN(C)S(C)(=O)=O)[C@@H](C)CN([C@H](C)CO)C(=O)c2cc(NS(=O)(=O)c3cccs3)ccc2O1`, “inactive”; under `C[C@H]1CCCCO[C@@H](CN(C)Cc2ccc(C(F)(F)F)cc2)[C@@H](C)CN([C@@H](C)CO)C(=O)c2cc(NS(=O)(=O)c3ccc(Cl)cc3)ccc2O1`, “inactive”.
Turning to `CCOc1nc2c(N)ncnc2n1CC`, the cytotoxicity call is “inactive”.
In the case of `C[C@H]1CCCCO[C@@H](CN(C)C(=O)Nc2ccc(C(F)(F)F)cc2)[C@@H](C)CN([C@@H](C)CO)C(=O)c2cc(NS(=O)(=O)c3ccc(Cl)cc3)ccc2O1`, the cytotoxicity call is “inactive”.
Under `O=C(O)CC(CC(=O)O)C(=O)O` stands “inactive”; under `C[C@H](CO)N1C[C@H](C)[C@H](CN(C)C(=O)C2CCCCC2)OCCCC[C@H](C)Oc2ccc(NC(=O)CCC(F)(F)F)cc2C1=O`, “inactive”.
Next, `COc1ccc(S(=O)(=O)N(C)C[C@@H]2Oc3ccc(NS(=O)(=O)c4cccs4)cc3C(=O)N([C@@H](C)CO)C[C@@H]2C)cc1`: “active”; `C[C@H](CO)N1C[C@H](C)[C@H](CN(C)C(=O)Nc2ccc(C(F)(F)F)cc2)OCCCC[C@H](C)Oc2ccc(NC(=O)Nc3ccc4c(c3)OCO4)cc2C1=O`: “inactive”.
Consider `COc1ccccc1CNC(=O)C[C@@H]1C[C@H]2c3cc(NS(=O)(=O)c4ccc(F)cc4)ccc3O[C@H]2[C@@H](CO)O1`, for which the cytotoxicity call was “inactive”.
Under `C[C@@H]1O[C@@H](Oc2c(-c3cc(O)c(O)c(O)c3)oc3cc(O)cc(O)c3c2=O)[C@H](O)[C@H](O)[C@H]1O` stands “inactive”; under `C[C@@H]1CN([C@@H](C)CO)C(=O)c2cccc(NC(=O)c3ccncc3)c2O[C@H]1CN(C)S(=O)(=O)c1cn(C)cn1`, “active”; under `COc1ccc2c3c(n(c2c1)C)[C@@H](CO)N(Cc1cc(cc(c1)OC)OC)C[C@]13CN(C1)C(=O)CN1CCOCC1`, “inactive”.
Next, `COc1ccc(NC(=O)N2C[C@H](O)COC[C@H]3O[C@@H](CC(=O)NC4Cc5ccccc5C4)CC[C@@H]32)cc1`: “inactive”.
Next, `O=C(C[C@H]1C=C[C@@H](NC(=O)CN2CCOCC2)[C@@H](CO)O1)NCc1cccc(F)c1`: “inactive”.
As for `Cn1sc(=O)n(Cc2ccccc2)c1=O`, the cytotoxicity call is “inactive”.
As to `C[C@H](CO)N1C[C@H](C)[C@@H](CN(C)C(=O)Nc2ccc(C(F)(F)F)cc2)Oc2ccc(NS(=O)(=O)c3ccc(Cl)cc3)cc2C1=O`, the cytotoxicity call was “inactive”.
Take `COc1ccc(NC(=O)Nc2cccc3c2O[C@H](CN(C)Cc2ccc(-c4ccccc4)cc2)[C@H](C)CN([C@H](C)CO)C3=O)cc1`: the cytotoxicity call is “active”.
Next, `O=C(O)CC[C@H]1CCCCN1`: “inactive”; `COc1ccc(NC(=O)Nc2ccc3c(c2)C(=O)N([C@@H](C)CO)C[C@@H](C)[C@@H](CN(C)S(=O)(=O)c2ccc(OC)cc2)OCCCC[C@H](C)O3)cc1`: “inactive”; `Cc1ccc(OC(=O)N(C)C[C@@H]2OCc3ccccc3-c3ccccc3C(=O)N([C@@H](C)CO)C[C@H]2C)cc1`: “inactive”.
Under `C[C@@H]1CCCCO[C@@H](CN(C)C(=O)C2CCCCC2)[C@H](C)CN([C@@H](C)CO)C(=O)c2cc(NS(=O)(=O)c3ccc(F)cc3)ccc2O1` stands “inactive”; under `COc1ccc(S(=O)(=O)Nc2ccc3c(c2)C(=O)N([C@H](C)CO)C[C@@H](C)[C@@H](CN(C)S(=O)(=O)c2ccc(Cl)cc2)OCCCC[C@@H](C)O3)cc1`, “inactive”; under `C[C@@H]1CN([C@@H](C)CO)C(=O)c2cc(NC(=O)CCCCCC(=O)Nc3ccccc3N)ccc2O[C@H]1CN(C)C(=O)Nc1cccc2ccccc12`, “inactive”.
Next, `Cc1noc(C)c1S(=O)(=O)N(C)C[C@@H]1Oc2ccc(NS(=O)(=O)c3ccc(F)cc3)cc2CC(=O)N([C@H](C)CO)C[C@@H]1C`: “inactive”; `C[C@@H]1CN([C@H](C)CO)C(=O)Cc2cc(NC(=O)Cc3cn(C)c4ccccc34)ccc2O[C@@H]1CN(C)Cc1ccc(Oc2ccccc2)cc1`: “active”.
With `COc1ccc(NC(=O)Nc2ccc3c(c2)C(=O)N([C@@H](C)CO)C[C@H](C)[C@@H](CN(C)CC2CCCCC2)OCCCC[C@H](C)O3)cc1`, the cytotoxicity call was “inactive”.
Under `C[C@H]1CN([C@@H](C)CO)C(=O)c2cccc(NC(=O)c3ccc(-c4nccs4)cc3)c2O[C@H]1CN(C)S(C)(=O)=O` stands “inactive”; under `CC(C)(C)c1cc(NC(=O)Nc2ccc(Oc3ccnc4nc(O)cnc34)cc2F)n(-c2ccccc2)n1`, “inactive”; under `O=C(C[C@@H]1CC[C@H]2[C@@H](COC[C@H](O)CN2CC2CCOCC2)O1)N1CCOCC1`, “inactive”.
For the compound `C[C@H](CO)N1C[C@H](C)[C@@H](CN(C)S(C)(=O)=O)Oc2ccc(NC(=O)Cn3cnnn3)cc2C1=O`, the cytotoxicity call is “inactive”.
Next, `C[C@@H]1CCCCO[C@H](CN(C)CC2CCCCC2)[C@H](C)CN([C@H](C)CO)C(=O)c2cc(NC(=O)C3CCCCC3)ccc2O1`: “inactive”.
Next, `C[C@@H]1CN([C@@H](C)CO)C(=O)c2cc(-c3cccnc3)cnc2O[C@H]1CN(C)C(=O)Nc1ccc2c(c1)OCO2`: “inactive”; `Cc1ccc(S(=O)(=O)Nc2ccc3c(c2)CC(=O)N([C@@H](C)CO)C[C@H](C)[C@@H](CN(C)Cc2ccc(-c4ccccc4)cc2)O3)cc1`: “inactive”; `C[C@H]1CN([C@@H](C)CO)C(=O)c2cccc(NC(=O)Nc3ccc(C(F)(F)F)cc3)c2O[C@H]1CN(C)CC1CCCCC1`: “active”.
As for `COc1ccc2c3c([nH]c2c1)[C@H](CO)N(C[C@]13CN(Cc2ccccc2)C1)S(=O)(=O)c1cn(cn1)C`, the cytotoxicity call is “inactive”.
Next, `C[C@@H]1CCCCO[C@@H](CN(C)Cc2ccc(Cl)c(Cl)c2)[C@H](C)CN([C@@H](C)CO)C(=O)c2cc(NC(=O)c3ccccc3)ccc2O1`: “active”.
Take `C[C@H]1CN([C@@H](C)CO)C(=O)Cc2cc(NC(=O)C3CCCCC3)ccc2O[C@@H]1CN(C)Cc1ccc(C(F)(F)F)cc1`: the cytotoxicity call was “active”.
Consider `Cc1noc(C)c1NC(=O)Nc1ccc2c(c1)C(=O)N([C@H](C)CO)C[C@H](C)[C@H](CN(C)C(=O)Cc1ccccc1)OCCCC[C@H](C)O2`, for which the cytotoxicity call is “inactive”.
For the compound `CC(C)NC(=O)Nc1ccc2c(c1)CC(=O)N([C@@H](C)CO)C[C@@H](C)[C@@H](CN(C)S(=O)(=O)c1ccc(Cl)cc1)O2`, the cytotoxicity call is “inactive”.
Next, `COc1ccc2c3c([nH]c2c1)[C@H](CO)N(C[C@]13CCN(CC1)Cc1cc(on1)-c1ccccc1)C(=O)Nc1ccc(cc1)F`: “inactive”.
On to `Cc1noc(C)c1NC(=O)N(C)C[C@H]1OCCCC[C@@H](C)Oc2ccc(NS(=O)(=O)c3ccc(F)cc3)cc2C(=O)N([C@@H](C)CO)C[C@H]1C`, for which the cytotoxicity call is “inactive”.
Under `c1csc(Cn2cccc2)c1` stands “inactive”; under `C[C@@H]1CCCCO[C@H](CN(C)C(=O)Nc2ccc3c(c2)OCO3)[C@H](C)CN([C@@H](C)CO)C(=O)c2cc(NC(=O)CCC(F)(F)F)ccc2O1`, “inactive”; under `C[C@@H]1CN([C@@H](C)CO)S(=O)(=O)c2ccc(C#CCC3CCCC3)cc2O[C@H]1CN(C)C(=O)c1cnccn1`, “inactive”.
Next, `Cc1ccc(-c2cc(C(F)(F)F)nn2-c2ccc(S(N)(=O)=O)cc2)cc1`: “active”; `Nc1nc2nc[nH]c2c(=S)[nH]1` [listing 1 of 2 here]: “inactive”.
Under `Nc1nc2nc[nH]c2c(=S)[nH]1` [listing 2 of 2 here] stands “active”.
Turning to `CN(C)C(=O)c1ccc(-c2cccc(-c3nc(C(=O)NC4CCCCC4)cc4c3[C@H](CCO)N([S@@](=O)C(C)(C)C)C4)c2)cc1`, the cytotoxicity call was “inactive”.
